Active and inactive are the calls of the source.
Experiments:
[1] = tested on: Wnt5a (protein binding on small-molecule microarray); assay: small molecules binding Wnt5a protein – biophysical, small-molecule microarray, 635/667 nm fluorescence, primary screen (AID 1142); settings: 635 nm fluorescence, higher = more signal;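 also: fluorescence read at 667 nm with signal to noise per printed feature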
[2] = ATP-based viability of Huh7 replicon cells – cell-based, CellTiter-Glo luminescence, basal, 48 h, cytotoxicity control for HCV replication inhibitor project, primary screen (AID 1143); settings: higher = more signal, called active from +8 up or from −8 down;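 also: Huh7 hepatoma cells carrying a hepatitis C replication reporter with no stimulus; test concentration not given here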
[3] = basal CRE-LacZ reporter activity in PC12 – cell-based, unstimulated, primary screen (AID 1145); settings: no forskolin, luminescence, 4.5 h, higher = more signal, called active from +8 up or from −8 down
[4] = forskolin-driven CRE-LacZ activity in PC12 – cell-based, CRE-LacZ reporter, forskolin-stimulated, primary screen (AID 1146); settings: luminescence, 4.5 h, higher = more signal, called active from +8 up or from −8 down;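 also: PC12 cells with 6xCRE LacZ reporter stimulated by forskolin 10 µM; beta-galactosidase reporter signal reflecting CREB driven transcription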
[5] = target: Streptavidin (Streptomyces avidinii) (UniProt P22629); assay: compounds binding control protein streptavidin – biophysical, small-molecule microarray, 635/667 nm fluorescence, artefact control for SMM compound annotation, primary screen (AID 1147); settings: higher = more signal;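 also: signal reflects streptavidin binding to arrayed compounds as a control protein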
[6] = probe aInhba binding on compound microarray – biochemical, small-molecule microarray, 635/667 nm fluorescence, primary screen (AID 1148); settings: higher = more signal;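 also: score merges 667nm spot fluorescence with signal-to-noise for antibody binding to printed compounds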
Torsin-1A (Homo sapiens) [7] = target: Torsin-1A (Homo sapiens) (UniProt O14656); assay: TOR1A wild-type binding on microarray – cell lysate, small-molecule microarray, lysate, 635/667 nm, primary screen (AID 1149); settings: COS7 hTOR1A-WT lysate, 635 nm fluorescence, higher = more signal
Torsin-1A (Homo sapiens) [8] = target: Torsin-1A (Homo sapiens) (UniProt O14656); assay: torsin A mutant lysate binding on microarrays – cell lysate, small-molecule microarray, COS7 lysate, 635/667 nm fluorescence, primary screen (AID 1150); settings: COS7 hTOR1A mutant lysate, 635 nm fluorescence, higher = more signal;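 also: score pools 667 nm emission and signal to noise measuring lysate protein binding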
[9] = tested on: Sonic hedgehog protein (Shh); assay: Sonic hedgehog microarray binding compounds – biochemical, small-molecule microarray, 635/667 nm fluorescence, primary screen (AID 1151); settings: 635 nm fluorescence, higher = more signal;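 also: Shh protein binding to compounds spotted on small-molecule microarray slides; score combines spot fluorescence intensity with signal-to-noise across triplicate slides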
[10] = optical density shifts of acrAB sulA E. coli – strain DRC41, OD650, 48 h, E. coli filamentation inducer project, primary screen (AID 1152); settings: higher = more signal, called active from +8 up or from −8 down;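 also: E. coli MC1000 strain DRC41 lacking acrAB efflux pump and sulA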
[11] = probe aLefty1 binding on compound microarray – biochemical, small-molecule microarray, 635/667 nm fluorescence, primary screen (AID 1153); settings: higher = more signal;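 also: score merges spot fluorescence with signal-to-noise ratio from the scanned slide images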
[12] = plasmodial surface anion channel blockers, osmotic lysis – cell-based, P. falciparum Indochina, OD700, 1 h, primary screen (AID 1154); settings: P. falciparum Indochina infected RBC osmotic lysis, higher = more signal, called active from +8 up or from −8 down
[13] = plasmodial surface anion channel blockers, osmotic lysis – cell-based, P. falciparum Indochina, OD700, 2 h, primary screen (AID 1155);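 also: lysis reports solute entry through the parasite surface anion channel PSAC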; settings: P. falciparum Indochina infected erythrocytes, higher = more signal, called active from +8 up or from −8 down
[14] = changes in parasitized red cell lysis, either direction – P. falciparum Indochina, OD700, 3 h, PSAC antagonist project, primary screen (AID 1156); settings: P. falciparum-infected erythrocytes, osmotic lysis, higher = more signal, called active from +8 up or from −8 down
[15] = plasmodial surface anion channel blockers, osmotic lysis – cell-based, P. falciparum Indochina, OD700, 18 h, primary screen (AID 1157); settings: P. falciparum Indochina infected erythrocytes, osmotic lysis OD700, 18 h; higher = more signal, called active from +8 up or from −8 down
[16] = S6 kinase pathway phospho-S6 level changes – cell-based, A549, cytoblot, luminescence, serum-stimulated, primary screen (AID 1158); settings: 5 h, higher = more signal;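 also: serum-stimulated A549 lung adenocarcinoma cells; signal is phosphorylated S6 detected by cytoblot immunostaining with HRP secondary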
[17] = target: NADPH oxidase 2 (Homo sapiens) (UniProt P04839); assay: compounds shifting NOX2 Amplex Red fluorescence – cell-based, HEK293-NOX2, PMA-stimulated, NOX inhibitor project, primary screen (AID 1159); settings: 45 min, higher = more signal, called active from +8 up or from −8 down; also: test concentration not given here
[18] = target: NADPH oxidase 4 (Homo sapiens) (UniProt Q9NPH5); assay: compounds shifting NOX4 Amplex Red fluorescence – cell-based, HEK293-NOX4, tetracycline-induced, NOX inhibitor project, primary screen (AID 1160); settings: HEK293-NOX4, Amplex Red H2O2 fluorescence, 45 min; higher = more signal, called active from +8 up or from −8 down
[19] = target: NADPH oxidase 5 (Homo sapiens) (UniProt Q96PH1); assay: compounds shifting NOX5 Amplex Red fluorescence – cell-based, HEK293-NOX5, NOX inhibitor project, primary screen (AID 1161); settings: HEK293-NOX5, ionomycin, 45 min, higher = more signal
[20] = compound effects on lung adenocarcinoma cell viability – A549, calcein-AM fluorescence, 48 h, basal, profiling panel (AID 1162); settings: higher = more signal; also: test concentration not given here

Sequence of Streptavidin (Streptomyces avidinii) (P22629 whole entry, looked up): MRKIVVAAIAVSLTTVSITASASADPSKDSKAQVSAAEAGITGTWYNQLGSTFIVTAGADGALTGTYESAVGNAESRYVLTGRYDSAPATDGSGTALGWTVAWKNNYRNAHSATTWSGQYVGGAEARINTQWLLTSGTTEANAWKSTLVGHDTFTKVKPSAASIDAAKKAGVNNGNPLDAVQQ
Sequence of Torsin-1A (Homo sapiens) (O14656 whole entry, looked up): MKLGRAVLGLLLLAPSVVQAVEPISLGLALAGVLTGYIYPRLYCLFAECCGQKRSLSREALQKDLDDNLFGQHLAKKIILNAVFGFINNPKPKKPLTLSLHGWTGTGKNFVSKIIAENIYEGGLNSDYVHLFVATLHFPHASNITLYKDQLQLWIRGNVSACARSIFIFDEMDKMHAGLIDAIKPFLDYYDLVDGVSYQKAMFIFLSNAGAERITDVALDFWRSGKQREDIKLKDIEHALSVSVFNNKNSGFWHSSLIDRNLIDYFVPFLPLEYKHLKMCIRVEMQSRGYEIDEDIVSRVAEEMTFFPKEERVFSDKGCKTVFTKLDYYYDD
Sequence of NADPH oxidase 5 (Homo sapiens) (Q96PH1 whole entry, looked up): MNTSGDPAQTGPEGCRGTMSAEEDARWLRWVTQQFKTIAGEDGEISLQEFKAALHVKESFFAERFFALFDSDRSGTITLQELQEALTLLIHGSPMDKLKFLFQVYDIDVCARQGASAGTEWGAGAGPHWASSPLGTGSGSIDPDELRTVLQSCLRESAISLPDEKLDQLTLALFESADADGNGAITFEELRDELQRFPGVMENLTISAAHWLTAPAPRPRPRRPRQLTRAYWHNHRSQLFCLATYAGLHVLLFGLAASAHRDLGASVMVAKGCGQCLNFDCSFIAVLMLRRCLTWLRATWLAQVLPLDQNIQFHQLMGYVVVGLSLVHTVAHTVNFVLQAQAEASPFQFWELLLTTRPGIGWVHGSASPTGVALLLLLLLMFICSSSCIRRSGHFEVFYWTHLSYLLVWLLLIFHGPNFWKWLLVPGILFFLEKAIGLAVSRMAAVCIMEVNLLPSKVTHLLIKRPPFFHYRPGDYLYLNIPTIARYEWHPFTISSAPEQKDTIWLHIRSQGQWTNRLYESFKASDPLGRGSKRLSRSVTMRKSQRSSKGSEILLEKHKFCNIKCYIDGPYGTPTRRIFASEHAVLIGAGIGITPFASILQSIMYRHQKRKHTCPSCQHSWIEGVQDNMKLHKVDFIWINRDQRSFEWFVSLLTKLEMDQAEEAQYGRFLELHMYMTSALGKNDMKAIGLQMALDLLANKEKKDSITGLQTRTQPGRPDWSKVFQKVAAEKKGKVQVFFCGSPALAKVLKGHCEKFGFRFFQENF
Sequence of NADPH oxidase 2 (Homo sapiens) (P04839 whole entry, looked up): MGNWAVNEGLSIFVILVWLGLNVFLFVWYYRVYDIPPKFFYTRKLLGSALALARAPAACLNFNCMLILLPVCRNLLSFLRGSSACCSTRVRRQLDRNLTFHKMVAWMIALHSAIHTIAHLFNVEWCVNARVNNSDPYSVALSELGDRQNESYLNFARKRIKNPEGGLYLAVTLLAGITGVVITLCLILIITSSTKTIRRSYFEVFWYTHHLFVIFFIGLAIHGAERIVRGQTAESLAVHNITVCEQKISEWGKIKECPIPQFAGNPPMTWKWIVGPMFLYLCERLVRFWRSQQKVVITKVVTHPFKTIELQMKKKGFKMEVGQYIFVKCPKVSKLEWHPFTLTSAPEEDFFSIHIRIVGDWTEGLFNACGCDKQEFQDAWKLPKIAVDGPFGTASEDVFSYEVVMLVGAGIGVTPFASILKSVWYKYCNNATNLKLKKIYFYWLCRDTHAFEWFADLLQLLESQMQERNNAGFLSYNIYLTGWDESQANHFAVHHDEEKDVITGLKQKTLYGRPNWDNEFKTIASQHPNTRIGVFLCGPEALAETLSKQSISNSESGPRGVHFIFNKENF
Sequence of NADPH oxidase 4 (Homo sapiens) (Q9NPH5 whole entry, looked up): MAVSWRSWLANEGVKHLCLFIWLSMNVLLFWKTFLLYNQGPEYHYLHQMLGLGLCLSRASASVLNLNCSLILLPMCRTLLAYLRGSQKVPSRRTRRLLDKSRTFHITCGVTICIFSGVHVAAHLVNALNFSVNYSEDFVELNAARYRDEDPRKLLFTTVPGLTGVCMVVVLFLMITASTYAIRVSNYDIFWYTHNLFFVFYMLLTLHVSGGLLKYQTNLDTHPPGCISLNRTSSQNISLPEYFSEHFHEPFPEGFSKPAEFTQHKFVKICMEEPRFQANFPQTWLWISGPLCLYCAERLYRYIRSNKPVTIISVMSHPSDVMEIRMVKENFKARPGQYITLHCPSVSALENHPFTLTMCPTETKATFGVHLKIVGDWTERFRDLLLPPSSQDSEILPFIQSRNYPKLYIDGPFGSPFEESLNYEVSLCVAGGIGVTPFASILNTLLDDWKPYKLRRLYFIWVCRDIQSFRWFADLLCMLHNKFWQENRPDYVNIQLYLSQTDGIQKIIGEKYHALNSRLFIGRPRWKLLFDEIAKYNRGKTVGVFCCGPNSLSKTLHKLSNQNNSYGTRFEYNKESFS

Structure (SMILES)	composite z-score [1]	z-score [2]	z-score [3]	z-score [4]	composite z-score [5]	composite z-score [6]	composite z-score (Torsin-1A (Homo sapiens) [7])	composite z-score (Torsin-1A (Homo sapiens) [8])	composite z-score [9]	z-score [10]	composite z-score [11]	z-score [12]	z-score [13]	z-score [14]	z-score [15]	z-score [16]	z-score [17]	z-score [18]	z-score [19]	z-score [20]
CC(C)(C)OC(=O)CC[C@@]12N=C(c3ccc(OCCCO)cc3)O[C@@H]1c1ccccc1N(Cc1ccccc1)C2=O	0.215	-4.37 (inactive)	1.6 (inactive)	-1.25 (inactive)	-0.0873	0.222	0.488	0.516	0.657	0.94 (inactive)	0.659	28.5 (active)	29 (active)	3.86 (inactive)	2.24 (inactive)	0.497	1.56 (inactive)	-0.266 (inactive)	-1.38	-0.236
CC(C)C(=C=CC[C@H](O)c1ccc(OCCO)cc1)C[C@H](O)COCc1ccccc1	0.317	-3.34 (inactive)	12.1 (active)	-0.14 (inactive)	0.192	-0.0986	1.11	1.42	1.96	0.811 (inactive)	0.0751	20.1 (active)	4.54 (inactive)	1.7 (inactive)	0.923 (inactive)	-0.474	-0.557 (inactive)	-0.142 (inactive)	-1.87	0.153
C=C(COC)C(=O)CC[C@H](OC(=O)c1cccnc1)c1cccc(OCCO)c1	1	-0.365 (inactive)	6.86 (inactive)	0.309 (inactive)	-0.347	0.345	2.35	0.0556	2.06	1.05 (inactive)	0.75	10.4 (active)	1.47 (inactive)	0.934 (inactive)	0.577 (inactive)	-0.597	0.936 (inactive)	0.743 (inactive)	-1.3	0.18
C=CCNC(=O)[C@@H]1[C@H]2C(=O)O[C@H](c3ccccc3)[C@H](c3ccccc3)N2[C@H](c2ccc(O)cc2)[C@@]12C(=O)Nc1ccc(C#Cc3ccc(OC)cc3)cc12	0.212	-4.8 (inactive)	-0.0784 (inactive)	-1.25 (inactive)	1.16	0.0228	0.248	0.286	0.551	2.73 (inactive)	0.159	1.27 (inactive)	-0.224 (inactive)	0.375 (inactive)	-0.957 (inactive)	0.98	1.35 (inactive)	1.23 (inactive)	0.0881	-0.629
O=C1N(CCS(=O)(=O)c2ccccc2)Cc2ccccc2[C@@H]2OC(c3ccc(OCCCO)cc3)=N[C@]12Cc1ccccc1	1.14	-3.69 (inactive)	0.927 (inactive)	-1.09 (inactive)	1.66	0.243	0.612	0.29	1.96	0.218 (inactive)	0.327	27.7 (active)	18.5 (active)	3.32 (inactive)	2.53 (inactive)	0.503	-3.23 (inactive)	-0.195 (inactive)	1.01	-1.08
C=CCN1C(=O)[C@@]2(O[C@@H](CCn3cc(CCO)nn3)[C@H]([Si](C)(C)c3ccc(OC)cc3)[C@H]2C)c2cc(N3C(=O)c4cccc5cccc3c45)ccc21	0.662	-7.17 (inactive)	37.8 (active)	-3.77 (inactive)	0.854	0.0377	0.311	0.615	0.802	2.05 (inactive)	0.0318	16.4 (active)	3.97 (inactive)	-0.551 (inactive)	1.5 (inactive)	0.905	0.576 (inactive)	1.11 (inactive)	-0.148	-4.11
CCCCCN1CC=CC23O[C@@H]4/C=C\CCC(C)OC(=O)C4[C@H]2C(=O)N(CCO)[C@@H]3C1=O (stereo not given in full)	-0.376	-0.989 (inactive)	1.02 (inactive)	-1.06 (inactive)	-0.877	-0.233	0.615	0.816	-0.542	2.08 (inactive)	-0.147	2.04 (inactive)	0.402 (inactive)	0.944 (inactive)	0.0613 (inactive)	0.0564	1.88 (inactive)	-0.354 (inactive)	2.5	0.414
[N-]=[N+]=NCc1ccccc1C[C@@]1(C(=O)NCc2ccccc2)N=C(c2ccc(OCCCO)cc2)O[C@@H]1c1ccccc1	0.238	-5.27 (inactive)	0.596 (inactive)	-0.942 (inactive)	0.229	-0.025	0.0526	1.48	-0.353	1.75 (inactive)	0.277	21 (active)	5.58 (inactive)	1.81 (inactive)	-0.217 (inactive)	0.969	1.2 (inactive)	0.964 (inactive)	0.0832	-2.22
CC(=O)NCCCC[C@@H]1NC(=O)[C@@H]2C[C@H](C(=O)O)[C@H](c3cccc(OCCO)c3)N2C1=O	0.45	-0.533 (inactive)	0.151 (inactive)	-0.741 (inactive)	0.397	-0.0403	0.911	0.903	2.12	0.733 (inactive)	-0.138	0.495 (inactive)	0.373 (inactive)	-1.49 (inactive)	0.0814 (inactive)	0.264	-1.16 (inactive)	-0.282 (inactive)	-0.948	0.0822
C=CCC1(CC=C)C[C@H]2CO[C@H](c3ccc(OC)cc3)N2C1=O	-0.125	-0.15 (inactive)	1.73 (inactive)	-0.473 (inactive)	-0.147	-0.105	0.483	0.862	0.707	2.03 (inactive)	-0.0654	-0.214 (inactive)	0.573 (inactive)	-0.123 (inactive)	0.503 (inactive)	0.0446	0.992 (inactive)	0.181 (inactive)	-0.0682	1.12
O=C1c2ccccc2[C@@]2(Cc3ccccc3N(CC(F)(F)F)C2=O)[C@H](c2ccc(CO)cc2)N1Cc1ccccc1C(F)(F)F	-0.388	-1.02 (inactive)	-0.556 (inactive)	-1.56 (inactive)	-1.04	-0.224	-1.41	-0.322	-0.643	1.43 (inactive)	-0.23	0.0937 (inactive)	-0.926 (inactive)	0.593 (inactive)	-1.39 (inactive)	0.936	0.0968 (inactive)	0.396 (inactive)	1.09	1.73
COc1ccc(/C=C/C(=O)c2cccc(OCC(=O)OC(C)(C)C)c2)cc1	-0.132	-0.385 (inactive)	0.622 (inactive)	-0.588 (inactive)	-0.152	-0.363	0.349	0.179	-0.139	1.42 (inactive)	-0.113	30.9 (active)	25.8 (active)	0.746 (inactive)	1.41 (inactive)	0.112	-1.32 (inactive)	0.197 (inactive)	-3.7	0.764
CC(C)C(CO)N1C(=O)[C@@H]2C3C(=O)OCCC/C=C\[C@H]3OC23C=CCN(C(C)C)C(=O)[C@@H]13 (stereo not given in full)	-0.0608	0.303 (inactive)	0.333 (inactive)	-1.18 (inactive)	-0.643	0.0228	0.286	0.703	0.321	2.21 (inactive)	-0.142	-0.0173 (inactive)	-0.96 (inactive)	-0.677 (inactive)	-1.36 (inactive)	0.225	0.914 (inactive)	0.527 (inactive)	1.56	0.136
O=C1O[C@H](c2ccccc2)[C@H](c2ccccc2)N2[C@H]1[C@@H](C(=O)NC[C@H](O)c1ccccc1)[C@]1(C(=O)Nc3ccc(C#CC4(O)CCCCCC4)cc31)[C@H]2c1ccc(O)cc1	0.195	-2.13 (inactive)	-0.0607 (inactive)	-0.58 (inactive)	0.26	0.0377	0.704	1.02	1.27	1.46 (inactive)	0.0495	0.519 (inactive)	0.447 (inactive)	0.001 (inactive)	-0.181 (inactive)	0.381	1.68 (inactive)	0.753 (inactive)	1.58	0.97
C=CC[C@@]1(C(=O)NCc2ccccc2)N=C(c2ccc(OCCCO)cc2)O[C@@H]1c1ccccc1	0.102	-4.6 (inactive)	-0.16 (inactive)	-1.56 (inactive)	0.344	0.0582	0.161	0.551	-0.435	2.48 (inactive)	0.399	24.4 (active)	11.3 (active)	2.34 (inactive)	0.546 (inactive)	1.46	-0.189 (inactive)	0.956 (inactive)	-1.14	-0.506
COc1ccc(C#Cc2ccc3c(c2)[C@]2(C(=O)N3)[C@H](c3ccc(O)cc3)N3[C@H](c4ccccc4)[C@H](c4ccccc4)OC(=O)[C@H]3[C@@H]2C(N)=O)cc1	0.295	-5.1 (inactive)	0.209 (inactive)	-0.532 (inactive)	-0.881	-0.153	0.255	-0.0088	-0.301	1.63 (inactive)	-0.147	2.89 (inactive)	1.58 (inactive)	0.672 (inactive)	1.23 (inactive)	0.76	1.76 (inactive)	-1.43 (inactive)	0.618	-1.55

Source: PubChem BioAssay
